Screens: PubChem, National Center for Advancing Translational Sciences (NCATS)
GPT2 inh: Primary qHTS assay for inhibitors of Glutamate pyruvate transaminase 2 (GPT2) | Potency, µM (highest dose often 57.7 µM), for inactives: at the highest dose activity change, negative = inhibition, usual class: inhibitors | Recombinant GPT2, coupled pyruvate oxidase/HRP Amplex Red fluorescence | 100,000 compounds, 0.25% hits | AID 1671188, 2021 | Alanine aminotransferase 2 (Homo sapiens), Q8TD30; also: nearly all actives have a fitted effect of over 60% in size
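Fluorescence of coupled pyruvate oxidase/HRP/Amplex Red system (50uM Amplex, 30 min, dark) reports pyruvate formed by GPT2. Enzyme reaction: 10ng/uL GPT2, 2mM L-alanine, 250uM a-KG, 30 min room temperature, pH 7.5; 50uM AOA control.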
NIH3T3 tox: Cytotoxic Profiling in NIH 3T3 Cell Line of Diverse Libraries Using Quantitative High-Throughput Screening | NIH 3T3 viability, CellTiter-Glo ATP luminescence, 48-72 h | Potency, µM (titrated, usually from 96.7 µM), for inactives: at the top dose activity change, negative = cytotoxicity, hits mostly inhibitors | 94,000 compounds, 4.3% hits | AID 1345082, 2018; also: nearly all actives have a fitted effect of over 55% in size
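Cytotoxicity was measured by CellTiter-Glo ATP luminescence after 48 or 72 h compound exposure at 37 °C. Mouse NIH 3T3 fibroblasts were seeded at 400 cells/well and dosed by 23 nL pin transfer.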
NPR1 antag: Natriuretic polypeptide receptor (hNpr1) antagonism - Primary qHTS; Atrial natriuretic peptide receptor 1 (Homo sapiens), P16066; HEK293 hNpr1 GloSensor cGMP, ANP-stimulated luminescence; Potency, µM (series often up to 46.3 µM), without a hit: top-dose activity change, negative = inhibition, most hits filed as inhibitors; 76,000 compounds, 1.6% hits; calls by dose curve; also: nearly all actives have a fitted effect of over 60% in size
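Compound pre-incubated 30 min at room temperature on GloSensor-loaded HEK293 cells stably carrying hNpr1 and the pGS-40F cGMP biosensor. Stimulation uses hNppA at 0.1 nM final; luminescence is taken at baseline and 20 min post-agonist.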
FLuc inh: Firefly luciferase inhibition profiling of diverse chemical library using quantitative high-throughput screening. Luciferin 4-monooxygenase (Photinus pyralis), P08659. purified P. pyralis luciferase, luminescence, biochemical. Potency, µM (series often up to 115 µM), usual class: inhibitors. 76,000 compounds, 2.5% hits. AID 1347043, 2019; also: nearly all actives have a fitted effect of over 65% in size
Target sequence (P08659 whole entry, looked up): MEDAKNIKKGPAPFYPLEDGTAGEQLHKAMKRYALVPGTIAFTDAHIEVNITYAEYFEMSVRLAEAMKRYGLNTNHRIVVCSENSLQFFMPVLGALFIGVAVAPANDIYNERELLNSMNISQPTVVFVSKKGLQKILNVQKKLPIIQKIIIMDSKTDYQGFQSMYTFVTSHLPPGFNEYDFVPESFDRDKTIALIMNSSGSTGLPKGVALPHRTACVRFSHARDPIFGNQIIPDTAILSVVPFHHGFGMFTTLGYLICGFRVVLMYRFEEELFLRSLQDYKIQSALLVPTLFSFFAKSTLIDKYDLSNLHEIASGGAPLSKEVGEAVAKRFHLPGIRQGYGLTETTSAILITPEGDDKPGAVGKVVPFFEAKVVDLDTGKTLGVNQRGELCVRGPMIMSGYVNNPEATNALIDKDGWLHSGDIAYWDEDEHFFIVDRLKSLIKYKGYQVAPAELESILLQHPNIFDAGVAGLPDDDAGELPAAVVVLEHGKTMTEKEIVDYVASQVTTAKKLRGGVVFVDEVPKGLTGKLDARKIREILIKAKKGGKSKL
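Purified P. pyralis luciferase (10nM final) in 50mM Tris acetate pH 7.5, 10mM Mg acetate, 0.01% Tween-20, 0.05% BSA with 10uM D-luciferin and 10uM ATP. Compounds titrated qHTS. Luminescence imaged on CCD.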
HEK293 tox: Cytotoxic Profiling in HEK 293 Cell Line of Diverse Libraries Using Quantitative High-Throughput Screening; Potency, µM (top dose mostly 115 µM), inactives show at the highest dose activity change, negative = cytotoxicity, actives largely listed as inhibitors; 94,000 compounds, 6.6% hits; HEK 293 viability, ATP luminescence (CellTiter-Glo), 48-72 h; also: nearly all actives have a fitted effect of over 60% in size
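Read-out: CellTiter-Glo ATP luminescence. Cells: HEK 293, 250 cells/well. Exposure: 48 or 72 hr, 37 degree Celsius.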
Active calls of the source: *; i = inactive; ? = inconclusive; / = not tested or not shown; [ ] = dose if it differs, or a comment. Sampled rows, rich in hits. Any-hit rate of the full collection: about 10%. Unless noted, calls follow the shape of the dose curve; as a rule, active = well fitted curve in the direction sought with a large enough effect; inconclusive = small, poorly fitted or top-dose-only effect, or another doubt; inactive = no such curve, though single readings can be large; an effect the other way counts as inactive or inconclusive. % is scaled to controls: 0 for no effect and ±100 for the full control effect; potency is read from the fitted curve at half-maximal effect.

SMILES	GPT2 inh	NIH3T3 tox	NPR1 antag	FLuc inh	HEK293 tox
CCCCS(=N)(=O)CC[C@H](N)C(=O)O (some centres undefined)	i	/	/	/	/
COc1ccc(-c2cn3c(n2)CO[C@@H](CNC2CCC2)C3)cc1	-6%[88.5 µM]	-13%[138 µM]	0%[70.6 µM]	56µM*	-20%[172 µM]
COc1cc(F)ccc1-c1nc(-c2c(C)noc2C)cc2[nH]c(C)cc12	0%[88.5 µM]	35µM*	0%[70.6 µM]	i	?
O=C(NCc1ccc(F)cc1)c1cn2cc(-c3ccccc3)sc2n1	-14%[88.5 µM]	?	/	/	79µM*
COc1cccc(-c2nc(-c3c(C)noc3C)cc3c2cc(C)n3C)c1OC	-2%[88.5 µM]	25µM*	2%[70.6 µM]	i	?
CNC(=O)c1cc(C2CC2)nc2onc(C3CCN(C(=O)C(C)(C)C)CC3)c12	/	-4%	/	/	i
O=C1COc2ccc(-c3cccc(O)c3)nc2CN1CCOc1ccccc1	-35%[88.5 µM]	?	?	i	100µM*
Cc1cc(C(=O)N2CC(N(C3CCOCC3)S(C)(=O)=O)C2)nn1C	3%	0%	-8%	i	i
Cc1ccc2nc(C3CCCN(Cc4cccc(-c5cccs5)c4)C3)[nH]c(=O)c2c1 (centres undefined)	-3%	?	?	i	?
COc1cccc(N2C(=O)NC(=NC3CCCC3)C23CCCN(CCC(C)C)C3)c1 (centres undefined)	i	32µM*	/	/	?
Cc1ccc(-c2noc(-c3nc(C4CC4)no3)n2)cc1	i	3%	1%	i	-3%
COc1cc(CNC(=O)c2cnc3c(c2)N(C(=O)Cc2ccccc2OC)CCC3)cc(OC)c1	-4%	-28%	-8%	i	?
Cc1nn2c(c1-c1ccccc1C(C)C)N(C(=O)COc1ccccc1C(N)=O)CCC2	5%[88.5 µM]	?	-10%[70.6 µM]	i	71µM*
O=C(c1nc2cccnc2n(C2CCCC2)c1=O)N1CCN(C(=O)C2CCCC2)CC1	i	-15%	/	/	i
CCC(C(=O)NC1CCN(c2cc(-c3ccc(OC)cc3)[nH]n2)CC1)c1ccccc1 (centres undefined)	-27%	?	-3%	i	?
CCN(CC1CCCO1)C(=O)c1ccc2nc(-c3ccc(F)cc3)cn2c1 (centres undefined)	i	-28%	2%	?	?
Cc1nnc(-c2cc(-c3cccc(F)c3)ccn2)n1CCc1ccccc1	4%[88.5 µM]	?	1%[70.6 µM]	i	?
O=C(NC1CCCCC1)C1CCCCN1Cc1ccc(-c2ccsc2)cc1 (centres undefined)	-12%	-51%	/	/	40µM*
O=C(COc1ccccc1)N1CCCN(c2cc(-c3ccc(Cl)cc3)[nH]n2)CC1	?	?	-16%	i	?
O=C(Nc1cccc(-c2ccc(N3CCOCC3)nn2)c1)Nc1ccccc1Cl	1%	?	?	1.6µM*	?
O=C1CCCN1CCN1CCOc2c(O)cc(-c3csc4ccccc34)cc2C1	4%	?	2%	i	45µM*
COCCN1C(=O)[C@@H]2C[C@@H](CN2C(=O)C2CC2)Oc2ccccc21	i	-16%[138 µM]	-4%[70.6 µM]	i	-10%[172 µM]
O=C(NC1CCN(c2cc(-c3cccs3)[nH]n2)C1)c1cccc(Cl)c1 (centres undefined)	?	?	-9%	i	40µM*
CC(C)C[C@@H]1N[C@H](C(=O)NCc2ccco2)Cc2cn(Cc3nccn3C)c3cccc1c23	-2%	?	-13%	i	32µM*
O=C(Nc1cnc(-c2ccc(Cl)cc2)nc1)c1cccc(F)c1	-7%	-4%	-11%	7.9µM*	?
SMILES	GPT2 inh	NIH3T3 tox	NPR1 antag	FLuc inh	HEK293 tox
NC(=O)COCCN1CCN(C(c2ccccc2)c2ccc(Cl)cc2)CC1 (centres undefined)	-4%	/	/	/	/
COc1cc(C(=O)NS(=O)(=O)c2ccccc2C)ccc1Cc1cn(C)c2ccc(NC(=O)OC3CCCC3)cc12	i	/	/	/	/
O=C(c1cccs1)N1CCC2(CC1)N=C(c1cccc(Br)c1)NO2	i	-24%	-2%	i	?
O=C(c1ccccc1)N1CCCC2(CC(c3cccc(C(F)(F)F)c3)=NO2)C1 (centres undefined)	?	-30%	/	/	?
CC(C)c1ccc(-n2cc(CN3CCN(C(=O)N(C)C)CC3)cn2)cc1	-15%	-26%	-30%	28µM*	?
CC(C)(C)C(=O)N1CCC2(CC1)CC(c1cccc(C(F)(F)F)c1)=NO2	/	-26%	/	/	?
O=C(c1ccc(Br)o1)N1C[C@@H](CO)[C@H](c2ccccn2)C1	i	-6%	3%	i	i
O=C(C[C@H]1NC(=O)c2ccccc2NC1=O)Nc1cccc(C(F)(F)F)c1	3%	?	0%	i	45µM*
COc1ccc2c3c1CN(Cc1cccc(NC(C)=O)c1)CC3=CC(C)(C)CO2	/	?	/	/	-29%
Cn1cc(CN2CCCC(CCc3cccc(C(F)(F)F)c3)C2)cn1 (centres undefined)	-11%	?	1%	i	?
COCc1cccc(-c2ccc3ncn(-c4ccc(F)cc4F)c(=O)c3n2)c1	i	?	4%[70.6 µM]	i	-23%[172 µM]
Cc1cc(=O)cc(C(=O)NC2CC(c3cc(=O)[nH]c(C4CC4)n3)C2)o1 (centres undefined)	i	?	2%	i	-29%
CC(C)(C)c1ccc(-c2cc(C[C@H]3CNCC[C@H]3CC(=O)N3CCN(c4ccc(F)cc4)CC3)no2)cc1	i	?	-3%	i	?
CCc1cccc(NC(=O)c2ccc3c(c2)N(C)C2CCCN2C3=O)c1 (centres undefined)	i	?	0%	25µM*	?
COc1ccc(CC(=O)NC2CCN(c3nccc(Nc4ccccc4F)n3)CC2)cc1	i	45µM*	/	/	?
Cc1cc2c(-c3ccccc3O)nc(-c3c(C)noc3C)cc2[nH]1	-6%[88.5 µM]	?	7%[70.6 µM]	i	?
O=C(NCc1ccc(F)cc1)C1CCN(c2nccc(Nc3ccccc3Cl)n2)CC1	4%	?	/	/	?
CCn1c2c(c(=O)n1Cc1ccccc1)CCN(C(=O)c1cccnc1)C2	i	50µM*	5%[70.6 µM]	i	i
CCc1nc2c(c(-c3ccc(Cl)cc3)n1)CN(C(=O)CCl)CC2	i	22µM*	-16%	i	?
C#CCNC(=O)c1cc(-c2ccc(Cl)cc2)nc2c1cnn2C	-13%[88.5 µM]	?	/	/	89µM*
